# Gli-Sufu block: Gli-Sufu pathway antagonism. inhibition, % at 5 µM. 0.74% of 340,000 active. Sufu-KO-LIGHT fibroblasts, Gli luciferase reporter luminescence. AID 588413;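 active = inhibition above about 55%, limit read from the data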
# 697 NFkB inh: lowers PMA/ionomycin-induced NF-kB signal in 697 B cells | 0.33% of 330,000 active | AID 435022 | 697 B-cell NF-kB luciferase reporter, 16 h | inhibition, % at 4 µM; in the data active = inhibition above about 35%
# Beta cell apopt: blocks beta cell apoptosis; INS-1E cytokine-induced death, ATP luminescence, 48 h; percent of positive-control rescue, neutral wells zero; AID 435005; 0.8% of 300,000 active; protection from apoptosis, % (concentration not given with the values);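 active = Every replicate reaches about 75%, or at least half do and their mean reaches it too, limit read from the data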;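 note: higher means more ATP so stronger rescue from cytokine killing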
# Jurkat NFkB inh: inhibitors of the PMA/ionomycin-induced NF-kB reporter in Jurkat cells | inhibition, % at 4 µM | 0.53% of 330,000 active | PMA/ionomycin-induced NF-kB luciferase reporter, luminescence; in the data active = inhibition above about 50%
# Mdm2 MdmX PPI: inhibitors of human Mdm2/MdmX interaction; O15151+Q00987; SaOS-2 split-luciferase Mdm2/MdmX complementation, luminescence; inhibition, % at 8 µM; 3% of 330,000 active;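 active = inhibition of at least 50% at 8 µM in the primary screen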
# Mdm2-MdmX conf: human Mdm2/MdmX binding inhibition, confirmed; luminescent assay; shares compounds with Mdm2 MdmX PPI; 55% of 10,000 active; inhibition, % at 8 µM; in the data active = inhibition above about 40%
# FLuc counter: full-length luciferase inhibition in Mdm2/MdmX counter-screen | shares compounds with Mdm2 MdmX PPI | SaOS-2 full-length luciferase counterscreen, luminescence | inhibition, % at 8 µM | 77% of 6,200 active;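 active = mean inhibition at 8 µM reaching about 37%, which flags the compound as non-specific, limit read from the data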;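 note: p53-null SaOS-2 cells with luciferase driven by a doxycycline-inducible promoter; compound on cells about two nights before reading with doxycycline added after day one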
# A number is an active result; n = inactive; x = no result shown. An excerpt weighted towards active compounds, which were near 4% of everything screened.
SMILES,Gli-Sufu block,697 NFkB inh,Beta cell apopt,Jurkat NFkB inh,Mdm2 MdmX PPI,Mdm2-MdmX conf,others
O=C(Cc1ccc(F)cc1)Nc1nc(-c2ccc(F)cc2)cs1,n,n,n,n,n,x,
CCC(C)NC(=O)Cn1c(-c2ccccc2)cc(C(C)=O)c1C (centres undefined),n,n,n,n,n,x,
N#CC1=C(N)Oc2cc(N)ccc2C1c1cc(Br)cs1 (centres undefined),n,n,n,n,58,n,
O=C(CNCc1ccccn1)Nc1ccc([N+](=O)[O-])cc1C(=O)Nc1ccccc1F,n,n,n,n,n,x,
CCCN1CCN(c2ncnc3scc(C4COc5ccccc5O4)c23)CC1 (centres undefined),n,n,n,n,n,x,
COc1ccc2nc(N(CCN(C)C)C(=O)/C=C/c3cccs3)sc2c1,n,n,n,n,53.0,n,FLuc counter=44.1
CCN(CC)CCOC(=O)c1cccc2c1-c1ccccc1C2O (centres undefined),n,n,n,n,n,x,
O=C(NCC(=O)N1CC(O)CC1C(=O)N1CCCC1C(=O)OCc1ccccc1)OCc1ccccc1 (centres undefined),n,n,n,n,n,x,
COc1cc(/C=N/Nc2nc(C)cc(C)n2)ccc1OC(=O)c1ccco1,n,n,n,n,n,x,
Cc1cc(C)c2nc(N(CCCN(C)C)C(=O)c3ccc(S(=O)(=O)N4CCCCCC4)cc3)sc2c1,n,n,x,n,80,50,FLuc counter=71
CCOc1ccc(C(=O)/C=C/c2cc(OC)c(OC)c(OC)c2)cc1,n,n,n,n,63,55,FLuc counter=49
O=C(Nc1nc(-c2ccccc2)c(C(=O)c2ccccc2)s1)c1ccc(S(=O)(=O)N2CCCC2)cc1,n,n,n,n,n,x,
CCc1ccccc1N(CC)C(=O)C1CCN(c2ncnc3c2nc2n3CCCCC2)CC1,n,n,n,n,64,n,
O=C1c2ccccc2-c2n[nH]c(=O)c3ccc(N4CCCCC4)c1c23,n,n,n,n,52.4,n,
O=C1CC(N2CCN(S(=O)(=O)c3ccccc3F)CC2)C(=O)N1c1ccc(F)cc1F (centres undefined),n,n,n,n,n,x,
CN(C)S(=O)(=O)n1cc(/C=C(\NC(=O)c2ccccc2Cl)C(=O)N2CCOCC2)c2ccccc21,n,n,n,n,62,n,
C[C@H](CO)N1C[C@H](C)[C@@H](CN(C)Cc2ccccc2)Oc2ccc(NC(=O)CCCCCC(=O)Nc3ccccc3N)cc2C1=O,n,n,n,n,n,x,
Cc1nccc(-c2ccc(-n3cnc4ccccc43)cc2)n1,n,n,n,n,n,x,
Cc1ccc(-c2ccc(/C=C3\C(=O)ON=C3c3ccccc3)o2)c([N+](=O)[O-])c1,n,n,92,n,82,n,
COC(=O)c1[nH]c2ccccc2c1NC(=O)CN1CCN(C/C=C/c2ccccc2)CC1,n,n,n,n,n,x,
Cc1cc(Br)cc(/C=N/NC(=O)c2ccc3c(c2)OCO3)c1O,n,n,88.4,n,67.9,67.5,FLuc counter=n
CCn1nnc(NC(=O)c2cccc(-c3cc4ccccc4oc3=O)c2)n1,n,n,n,n,n,x,
CC(C)c1ccc(/C=C/C(=O)Nc2nc3ccc([N+](=O)[O-])cc3s2)cc1,n,n,n,n,56.2,n,
COc1ccc(-c2cc(C3CCN(c4ccc(C(C)=O)cc4[N+](=O)[O-])CC3)[nH]n2)cc1,n,n,n,n,52,46,FLuc counter=51
CCC(=O)Nc1ccc(NC(=S)NC(=O)c2oc3ccccc3c2C)cc1,n,n,n,n,72,n,
SMILES,Gli-Sufu block,697 NFkB inh,Beta cell apopt,Jurkat NFkB inh,Mdm2 MdmX PPI,Mdm2-MdmX conf,others
c1ccc2c(Nc3nc(-c4ccncc4)nc4ccccc34)cccc2c1,n,n,n,n,62,59,FLuc counter=72
O=C(NCC1CCCO1)c1c(O)c2cccc3c2n(c1=O)CC3 (centres undefined),n,n,n,n,69,69,FLuc counter=55
CCOc1cc(/C=N/NC(=O)c2cccnc2)ccc1O,n,n,n,n,n,x,
Cc1cc(C)c(NC(=O)CSc2nc3ccc(NC(=O)CSc4nnnn4Cc4ccccc4)cc3s2)c(C)c1,n,n,n,n,n,x,
COc1ccc2c(c1)-c1c(sn(-c3ccc(OC)c(OC)c3)c1=S)C(C)(C)N2,n,n,x,n,55,n,
CC1(C)C(=O)Nc2ccccc2N1C(=O)Cn1ncc(Cl)c(Cl)c1=O,n,n,n,n,100.4,91.2,FLuc counter=39.9
CCOC(=O)Nc1ccc2c(c1)N(C(=O)OC)c1ccccc1CC2,n,x,x,x,x,x,
CCCCCCOC(=O)C(C#N)c1nc2ccccc2nc1N1CCN(CC)CC1 (centres undefined),n,n,n,n,60,n,FLuc counter=70
CCc1cccc(NS(=O)(=O)c2ccc3c(c2)N(C)CCO3)c1,n,n,n,n,n,x,
CCOC(=O)c1[nH]cnc1C(=O)Nc1ccc(Cl)cc1,n,n,n,n,n,x,
O=C(COC(=O)/C=C/c1ccco1)NCc1ccc2c(c1)OCO2,n,n,n,n,n,x,
O=[N+]([O-])c1cc([N+](=O)[O-])c(Oc2cccc3ccccc23)cc1NN1CCCCC1,n,x,x,x,x,x,
COc1ccc(S(=O)(=O)N2CCCCCC2)cc1C(=O)N(C)Cc1ccc(C(C)(C)C)cc1,n,n,n,n,53.3,n,
OC(c1cc(C(F)(F)F)nc2c(C(F)(F)F)cccc12)C1CCCCN1 (centres undefined),n,n,n,n,100.4,88.7,FLuc counter=n
O=c1oc2ccccc2cc1-c1nc2ccccc2o1,n,n,n,n,n,x,
Cc1ccccc1N(C(=O)c1snc(C(N)=O)c1N)C(C(=O)NCc1ccccc1)c1ccc(O)cc1 (centres undefined),n,n,n,n,n,x,
C=CCn1c(SCc2c(C)noc2C)nc2sc(C)c(C)c2c1=O,n,n,n,n,56,60,FLuc counter=49
Cc1csc(NC(=O)Cc2coc3cc(C)c(C(C)C)cc23)n1,n,n,n,n,80,69,FLuc counter=57
COc1ccc(NC(=O)CSc2nc(C3CC3)nc3ccccc23)c(OC)c1,n,n,n,n,n,x,
O=C(CCCN1C(=O)/C(=C\c2cccs2)SC1=S)NNC(=O)c1ccncc1,n,n,n,n,n,x,
CC(=O)c1cc(F)ccc1OCC(=O)N1CCCc2ccccc21,n,n,n,n,n,x,
CC(C)c1cccc(-c2ccc3c(c2)S(=O)(=O)c2cccc(C(=O)NCc4ccccc4Cl)c2C3=O)c1,n,n,n,n,89,n,
O=C(NCC1CCCO1)C1CCN(C2CCN(C(=O)Cc3ccsc3)CC2)CC1 (centres undefined),n,n,n,n,n,x,
CC(C)(C)C1CCC(CN2C(Nc3ccccc3)=NC[C@@H]2Cc2ccccc2)CC1 (some centres undefined),n,n,n,n,100.5,n,FLuc counter=47.2
CCS(=O)(=O)N1CCN(C(=O)c2cccc3ccccc23)CC1,n,n,n,n,n,x,
CC(C)C(=O)Nc1ccc(N2CCN(c3ccc(F)cc3)CC2)cc1,n,n,n,n,n,x,

# Source: PubChem
